PubChem BioAssay (NCI)
The panel holds about 83,000 compounds, 20% with a hit somewhere; the sample as a whole holds those more often.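 Growth was measured after 48 h exposure to one concentration of compound in 96-well plates. Values under 10 count as active.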 Activity calls are given as the source filed them.

How the values were obtained:
Assay in all cases: NCI-60 one-dose screen, 48 h (100 = growth as untreated, 0 = no growth, -100 = all killed)
Conditions in all cases: 10 µM unless noted
NCI-H23 lung = test system: NCI-H23 lung
NCI-H226 lung = test system: NCI-H226 lung
NCI-H322M lung = test system: NCI-H322M lung
HOP-62 NSCLC = test system: HOP-62 NSCLC
NCI-H460 lung = test system: NCI-H460 lung
HOP-92 NSCLC = test system: HOP-92 NSCLC
A549/ATCC NSCLC = test system: A549/ATCC NSCLC
786-0 renal = test system: 786-0 renal
COLO 205 colon = test system: COLO 205 colon
NCI-H522 lung = test system: NCI-H522 lung

Measured: growth

CCCCCN1C(=O)/C(=c2\sc3n(c2=O)C2C(NN=3)N(CC)C(=O)N2CC)c2cccc(C)c21 (stereo unspecified)
inactive: NCI-H23 lung 70% | NCI-H226 lung 42.4% | NCI-H322M lung 82.7% | HOP-62 NSCLC 44.2% | NCI-H460 lung 30.9% | HOP-92 NSCLC 70.2% | A549/ATCC NSCLC 68.6% | 786-0 renal 76% | COLO 205 colon 38.7%

O=C1[C@H]2Cc3c([nH]c4ccccc34)[C@H](c3ccc(Br)cc3)N2C(=O)CN1C1CCN(CC2CCCCC2)CC1
inactive: NCI-H23 lung 83.5% | NCI-H226 lung 92.5% | NCI-H322M lung 92.8% | HOP-62 NSCLC 82.2% | NCI-H460 lung 54.1% | HOP-92 NSCLC 77.2% | NCI-H522 lung 83.6% | A549/ATCC NSCLC 79.4% | 786-0 renal 83.4% | COLO 205 colon 81.3%

COC(=O)c1ccc(NC2=C(Cl)C(=O)C(C)=C(C)C2=O)cc1
inactive: NCI-H23 lung 68.5% | NCI-H226 lung 72.9% | NCI-H322M lung 99.6% | HOP-62 NSCLC 66.2% | NCI-H460 lung 79.3% | HOP-92 NSCLC 64.9% | A549/ATCC NSCLC 81.5% | 786-0 renal 84.9% | COLO 205 colon 104%

CN1CCN(CCCCCC(=O)Nc2nc(-c3cccc(NS(=O)(=O)c4cccc5c(N(C)C)cccc45)c3)cs2)CC1
inactive: NCI-H23 lung 65.2% | NCI-H226 lung 85.9% | NCI-H322M lung 96% | HOP-62 NSCLC 90.3% | NCI-H460 lung 79.3% | HOP-92 NSCLC 32.4% | A549/ATCC NSCLC 70.9% | 786-0 renal 79% | COLO 205 colon 82.4%

CCCCCC[n+]1ccc(SCC(=O)n2ccc3ccccc32)c2ccccc21
inactive: NCI-H23 lung 63.8% | NCI-H226 lung 79.5% | NCI-H322M lung 94% | HOP-62 NSCLC 90.2% | NCI-H460 lung 99.5% | HOP-92 NSCLC 81.2% | A549/ATCC NSCLC 101% | 786-0 renal 102% | COLO 205 colon 99.4%

C1=CC(c2nn3c(-c4ccccc4)nnc3s2)=Cc2ccccc2O1
inactive: NCI-H23 lung 75.8% | NCI-H226 lung 31.7% | NCI-H322M lung 96.3% | HOP-62 NSCLC 105% | NCI-H460 lung 87.2% | HOP-92 NSCLC 55.9% | A549/ATCC NSCLC 89.7% | 786-0 renal 91.8% | COLO 205 colon 90.2%

COC(=O)c1cccc(NC2=C(Cl)C(=O)C(C)=C(C)C2=O)c1
inactive: NCI-H23 lung 92.4% | NCI-H226 lung 85.9% | NCI-H322M lung 100% | HOP-62 NSCLC 94.8% | NCI-H460 lung 101% | HOP-92 NSCLC 33.9% | A549/ATCC NSCLC 115% | 786-0 renal 104% | COLO 205 colon 114%

Cc1[nH]c(C(=O)Nc2ccc(S(=O)(=O)N3CCCCC3)cc2OCCOCCOCCOCCOCCOCCOCCOCCOCCOc2cc(S(=O)(=O)N3CCCCC3)ccc2NC(=O)c2[nH]c(C)c3c2CCCCC3=O)c2c1C(=O)CCCC2
inactive: NCI-H23 lung 20.8% | NCI-H322M lung 34.1% | HOP-62 NSCLC 12.5% | NCI-H460 lung 35.6% | HOP-92 NSCLC 16.9% | A549/ATCC NSCLC 24.1% | 786-0 renal 40.2%
active: NCI-H226 lung -2.37% | NCI-H522 lung 0.322% | COLO 205 colon -30.3%

CC(C)NC(=O)c1cc(-c2ccc(NC(=O)Nc3ccc(F)cc3)cc2)nc2cccnc12
inactive: NCI-H23 lung 99.4% | NCI-H226 lung 99.1% | NCI-H322M lung 104% | HOP-62 NSCLC 101% | NCI-H460 lung 104% | HOP-92 NSCLC 96.7% | NCI-H522 lung 96.8% | A549/ATCC NSCLC 104% | 786-0 renal 97.1% | COLO 205 colon 118%

CN1CCN(c2ccc(Nc3nc(NCCNS(=O)(=O)c4ccccc4)c4sccc4n3)cc2)CC1
inactive: NCI-H23 lung 97.5% | NCI-H226 lung 94.2% | NCI-H322M lung 94.9% | HOP-62 NSCLC 98.7% | NCI-H460 lung 104% | HOP-92 NSCLC 57.3% | NCI-H522 lung 95% | A549/ATCC NSCLC 104% | 786-0 renal 99.2% | COLO 205 colon 110%

C#Cc1nc(/C=C\CCCCCCC(=O)NO)cs1
inactive: NCI-H226 lung 74.2% | NCI-H322M lung 78.4% | HOP-62 NSCLC 79.7% | NCI-H460 lung 55.4% | A549/ATCC NSCLC 67.6% | COLO 205 colon 84.7%
active: NCI-H23 lung -63.5% | HOP-92 NSCLC -75.3% | 786-0 renal -78.5%

CC1=C(C)C(=O)C(Nc2cccc(C)c2)=C(Br)C1=O
active: HOP-92 NSCLC -35.5%
inactive: NCI-H23 lung 85.1% | NCI-H226 lung 92.2% | NCI-H322M lung 98.4% | HOP-62 NSCLC 90.7% | NCI-H460 lung 103% | A549/ATCC NSCLC 101% | 786-0 renal 107% | COLO 205 colon 126%

O=C(/C=C/C=C/c1csc(Br)n1)NO
inactive: NCI-H23 lung 103% | NCI-H226 lung 103% | NCI-H322M lung 99.4% | HOP-62 NSCLC 112% | NCI-H460 lung 92.2% | HOP-92 NSCLC 129% | A549/ATCC NSCLC 93.5% | 786-0 renal 101% | COLO 205 colon 110%
